LASV entry inh: qHTS for Inhibitors of binding or entry into cells for Lassa Virus. Lassa virus pseudotype entry inhibition, cell reporter. Potency, µM (series often up to 37.9 µM), inactives show at the highest dose activity change, negative = inhibition, most hits filed as inhibitors. 300,000 tested, 1.2% active. AID 540256, 2011; calls by dose curve; tested in HEK293 cells; note: potency is the fitted concentration of half-maximal effect; nearly all actives have a fitted effect of over 50% in size
Pf growth 96h: Primary qHTS for delayed death inhibitors of the malarial parasite plastid, 96 hour incubation; Potency, µM (top dose mostly 28.7 µM), for inactives: at the top dose activity change, negative = inhibition, actives largely listed as inhibitors; P. falciparum luciferase reporter growth, 96 h; 320,000 tested, 6.9% active; AID 504834, 2011; note: potency is the fitted concentration of half-maximal effect
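Readout is luminescence from an integrated firefly luciferase in P. falciparum. Red cells, 2% hematocrit and 0.05% parasitemia final, were cultured with compound through two parasite generations (96 hours) at 37 C, 5% CO2.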
HCV inhibitor: qHTS Assay for Inhibitors of Hepatitis C Virus (HCV) | Huh7.5.1 HCVcc-Cre infection, luciferase reporter, 44 h | Potency, µM (top dose mostly 41.8 µM), without a hit: top-dose activity change, negative = inhibition, usual class: inhibitors | 340,000 tested, 3.4% active | AID 651820, 2012; note: potency is the fitted concentration of half-maximal effect
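Cells (1,000/well) were plated 4 h before compound, then infected with HCVcc-Cre virus (~0.5 moi). After 44 h further culture, infection was read as luciferase luminescence following a 15 min substrate incubation at room temperature.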
MARV entry inh: qHTS for inhibitors of binding or entry into cells for Marburg Virus. Marburg virus pseudotyped entry inhibition, cell reporter. AID 540276, 2011. Potency, µM (doses to about 37.8 µM), for inactives: at the highest dose activity change, negative = inhibition, most hits filed as inhibitors. 300,000 tested, 1.8% active; calls by dose curve; tested in HEK293 cells; note: potency is the fitted concentration of half-maximal effect
HCMV inh: qHTS Assay for inhibitors of the human cytomegalovirus (HCMV) | AID 1259415, 2018 | HFF cells, HCMV-luciferase reporter, 72 h; active compounds read low | 410,000 tested, 4.5% active | activity change, negative = inhibition, % at 57.5 µM; in the data active = activity change below about -60%; inconclusive = no clear call, values can overlap the other calls; inactive = above about -39%
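After 16 h attachment at 37C, HFF cells received test compound and HCMV-luciferase (1 PFU/cell); reporter luminescence read 72 h later, data normalized against buffer-only and known inhibitor Salinomycin.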
Pf growth 48h: Primary qHTS for delayed death inhibitors of the malarial parasite plastid, 48 hour incubation; AID 504832, 2011; 310,000 tested, 5.9% active; Potency, µM (titrated, usually from 28.7 µM), inactives show at the highest dose activity change, negative = inhibition, hits mostly inhibitors; P. falciparum luciferase growth in erythrocytes, 48 h; note: potency is the fitted concentration of half-maximal effect
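Luciferase-expressing P. falciparum in infected erythrocytes (2% hematocrit, 0.1% parasitemia final) in RPMI 1640/0.5% Albumax were exposed to compound for 48 hours at 37 C, 5% CO2; growth read as luminescence.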
Numbers without * were called inactive; ? = inconclusive; . = not tested or not shown; [ ] = remark or other dose. Only some compounds are listed: those with a hit (about 14% of all), similar ones and a draw of the others. Unless noted, calls come from the whole dose curve; as a rule, active = well fitted inhibition curve with a large enough effect; inconclusive = small, poorly fitted or top-dose-only effect, or another doubt; inactive = no such curve, though single readings can be large or run the other way. % is set by controls: 0 for no effect and ±100 for the full control effect.

SMILES	LASV entry inh	Pf growth 96h	HCV inhibitor	MARV entry inh	HCMV inh	Pf growth 48h
Cc1nc2c(cc1N)nc(C)n2Cc1ccccc1	15%	2.6µM*	15%	16%	-14	-2%
Cn1nnnc1SCC(=O)Nc1cccc([N+](=O)[O-])c1	12%	-3%	-4%	8%[46.1 µM]	-68*	47%
O=C1CCCc2cc(S(=O)(=O)NCC3CCC(C(=O)NCc4ccccc4Cl)CC3)ccc2N1 (configuration not stated)	8%[46.1 µM]	.	.	.	38	.
CCn1c(=O)c(C(=O)NNC(=O)c2ccccc2Cl)c(O)c2ccccc21	?	29%	14µM*	1%[46.1 µM]	?	23%
COc1ccc(Cn2c(=O)[nH]c3cc(C(=O)N4CCN(c5ccc(OC)cc5)CC4)ccc3c2=O)cc1	2%	24%	?	-1%[46.1 µM]	.	-26%
Fc1ccc(CCNC(=S)Nc2ccc(F)c(Cl)c2)cc1	?	4%	?	4%[46.1 µM]	-66*	?
N#Cc1c(-c2ccccc2)c(-c2ccccc2)n(Cc2ccco2)c1NC(=O)c1cccs1	?	2%	2.8µM*	?	-28	?
Cc1ccccc1CC(=O)NCC1CCCCC1	4%[46.1 µM]	12µM*	3%	0%[46.1 µM]	-6	-2%
Cc1nn2c(N3CCN(C)CC3)cc(C(C)(C)C)nc2c1-c1ccccc1	?	3.3µM*	?	10µM*	-67*	?
COC(=O)c1c(C)oc2ccc(NS(=O)(=O)c3cc(OC)ccc3OC)cc12	?	.	1%	?	-62*	0%
COc1cccc(OCc2cc(C(=O)NCc3cnc4ccccn34)no2)c1	.	?	8.9µM*	.	?	?
COc1ccc([C@H]2CC(=O)C[C@@H](CCn3cc(Cc4ccccc4)nn3)O2)cc1	.	.	.	.	-6	.
CCC(C)NS(=O)(=O)c1ccc(NC(=O)CNCc2cccs2)cc1 (configuration not stated)	-19%[46.1 µM]	.	-1%	20%[46.1 µM]	1	.
CCN(CC)S(=O)(=O)c1ccc(-c2nnc(SCC(=O)N3CCOCC3)o2)cc1	23%	8.3µM*	13%	3%	12	?
CC(C)(C)n1nc2c(c1NC(=O)c1c(F)cccc1F)CS(=O)(=O)C2	.	?	9%	.	0	18%
CCn1c2ccccc2c2cc(NC(=O)c3ccc(Br)o3)ccc21	-25%	.	?	-5%	-19	.
O=C(COc1ccccc1)Nc1ccc(S(=O)(=O)N2CCCCCC2)cc1	?	?	-2%	6%	2	.
CCC(=O)N1CCc2cc(S(=O)(=O)NC(C(=O)Nc3cc(OC)cc(OC)c3)C(C)C)ccc21 (configuration not stated)	-10%[46.1 µM]	.	.	-8%[46.1 µM]	-12	.
COc1ccc(NC(=O)COc2coc(CN3c4ccccc4CC3C)cc2=O)cc1 (configuration not stated)	-15%	8.3µM*	?	-2%	10	?
NC(=O)c1ccccc1NC(=O)c1cc(S(=O)(=O)N2CCCCC2)ccc1N1CCOCC1	11%	6.6µM*	10%	?	-16	13µM*
CC1CCCCN1C(=O)C(=O)c1cn(CC(=O)N2CCCCCC2)c2ccccc12 (configuration not stated)	16%[46.1 µM]	13µM*	-3%	-13%[46.1 µM]	2	?
CCOc1ccc(/C=N/NC(=O)c2ccccc2Cl)cc1CN1CC2CC(C1)c1cccc(=O)n1C2 (configuration not stated)	.	-23%	2.5µM*	-2%	-4	8.3µM*
O=Cc1cccn1-c1ccccc1	.	-10%	0%	.	46	38%
